Screens as filed in PubChem BioAssay.
PLCb3 inh = inhibitors of human phospholipase C beta3; Q01970; Purified PLC-beta3, fluorogenic substrate, fluorescence; inhibition, % at 12.2 µM; 0.18% of 370,000 active; AID 720704; in the data active = inhibition above about 11%;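 note: 0% = median of compound wells on plate and 100% = full blocker control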
CR mimetic SO = caloric restriction mimetics inhibiting age-related superoxide in yeast; superoxide response (% of plate mean), % at 10 µM; AID 2690; S. cerevisiae aged cells, superoxide DHE fluorescence; stronger effect = lower value; 0.18% of 330,000 active;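 active = superoxide response under a set limit, about three screen SD below normal, cut at about 65% in these data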;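 note: yeast aged for seven days with compound at 30 °C before DHE staining; 100% = average MFI of all compound-treated wells on the plate with controls excluded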
HGIII-sPLA2 inh = Inhibits HGIII-sPLA2 liposome hydrolysis, primary screen; 0.56% of 370,000 active; Q9NZ20; inhibition, % at 12.2 µM; QFRET BODIPY PC-A2 liposome hydrolysis, fluorescence; AID 743126;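 active = inhibition above mean plus 3 SD of compounds lying within the high and low control bounds, cut at about 19% in these data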;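 note: 0% = median of test compound wells and 100% = no enzyme DMSO wells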
HIF act = HIF pathway transcriptional activation; AID 1910; activation, % at 7.5 µM (by protocol); U2OS HRE-luciferase reporter, luminescence; normalized: DMSO 0%, desferrioxamine 100%; 0.32% of 300,000 active;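 active = mean activation of at least 10% of the iron chelator positive control signal, with at least half of replicates also reaching 10%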
AHR act = activates the human aryl hydrocarbon receptor. AHR-responsive luciferase reporter cells, luminescence. P35869. activation, % at 5 µM. 2.5% of 320,000 active; in the data active = activation above about 47%;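 note: 0% = vehicle wells and 100% = reference agonist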
PLC-gamma1 inh = inhibitors of human phospholipase C gamma1. P19174. purified PLC-gamma1, fluorogenic substrate, fluorescence. inhibition, % at 12.2 µM. 0.84% of 370,000 active; in the data active = inhibition above about 9.5%
Target sequence (P19174 whole entry, looked up): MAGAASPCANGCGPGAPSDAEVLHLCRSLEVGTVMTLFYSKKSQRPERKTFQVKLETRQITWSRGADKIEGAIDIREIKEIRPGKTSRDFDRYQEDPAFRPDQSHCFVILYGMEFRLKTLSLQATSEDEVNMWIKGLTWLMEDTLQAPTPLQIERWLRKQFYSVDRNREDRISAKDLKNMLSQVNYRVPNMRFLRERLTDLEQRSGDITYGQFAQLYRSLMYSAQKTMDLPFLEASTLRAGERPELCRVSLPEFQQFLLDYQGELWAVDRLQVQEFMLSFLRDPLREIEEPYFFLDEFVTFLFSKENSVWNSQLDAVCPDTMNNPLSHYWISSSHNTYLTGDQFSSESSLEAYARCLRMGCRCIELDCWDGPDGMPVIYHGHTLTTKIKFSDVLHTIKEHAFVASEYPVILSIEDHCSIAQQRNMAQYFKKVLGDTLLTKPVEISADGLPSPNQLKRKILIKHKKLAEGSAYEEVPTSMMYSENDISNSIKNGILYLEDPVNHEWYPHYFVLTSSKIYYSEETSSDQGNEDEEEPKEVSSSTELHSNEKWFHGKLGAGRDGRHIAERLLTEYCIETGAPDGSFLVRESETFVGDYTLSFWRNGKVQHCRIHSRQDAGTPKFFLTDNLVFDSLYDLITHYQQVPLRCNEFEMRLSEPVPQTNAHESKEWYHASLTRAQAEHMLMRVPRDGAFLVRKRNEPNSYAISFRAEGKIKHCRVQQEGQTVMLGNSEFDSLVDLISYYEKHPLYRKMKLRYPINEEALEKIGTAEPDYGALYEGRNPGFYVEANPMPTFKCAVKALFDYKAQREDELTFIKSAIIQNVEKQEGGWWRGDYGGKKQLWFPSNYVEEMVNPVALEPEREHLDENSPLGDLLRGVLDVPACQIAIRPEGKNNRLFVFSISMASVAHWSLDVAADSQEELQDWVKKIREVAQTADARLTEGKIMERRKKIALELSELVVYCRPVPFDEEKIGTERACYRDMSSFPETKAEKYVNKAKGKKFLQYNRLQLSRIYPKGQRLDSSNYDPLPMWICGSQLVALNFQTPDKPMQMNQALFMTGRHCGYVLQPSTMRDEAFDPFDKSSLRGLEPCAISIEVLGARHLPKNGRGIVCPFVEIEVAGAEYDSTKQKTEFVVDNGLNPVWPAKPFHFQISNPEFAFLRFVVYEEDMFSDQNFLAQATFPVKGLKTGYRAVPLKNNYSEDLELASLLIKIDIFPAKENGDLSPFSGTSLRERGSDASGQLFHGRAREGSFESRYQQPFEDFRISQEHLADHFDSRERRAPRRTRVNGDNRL
AHR act cf = confirmation of human aryl hydrocarbon receptor activators. 87% of 2,300 active. human cells, AHR-responsive luciferase reporter, luminescence. shares compounds with AHR act. activation, % at 9 µM; in the data active = activation above about 49%;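 note: HepG2 hepatoma cells carrying a DRE-driven firefly luciferase reporter; 0% = vehicle wells and 100% = reference agonist wells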
PXR act counter = activates human PXR in AHR activator counter-screen; shares compounds with AHR act; cell-based PXR reporter, luciferase luminescence; activation, % at 11.6 µM; 88% of 2,300 active; AID 434939; in the data active = activation above about 11%;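 note: human hepatoma DPX-2 cells expressing full-length human PXR; 0% = DMSO and 100% = reference agonist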
* hit, by the source's call; i = inactive; . = no result shown. Compounds with a hit are over-represented: about 3.9% of the library has one in this group of screens.

SMILES	PLCb3 inh	CR mimetic SO	HGIII-sPLA2 inh	HIF act	AHR act	PLC-gamma1 inh	AHR act cf	PXR act counter
CN(C)Cc1c(-c2ccc(Cl)cc2)nc2ccc(Cl)cn12	-3	100	6	0	133*	-3	109*	12*
CCOC(=O)N1CCC(NC(=O)c2cccn3c(=O)c4cc(Br)ccc4nc23)CC1	-208	109	6	0	90*	-135	111*	18*
COc1ccc(NC(=O)NCCCN2CCN(c3ccc(F)cc3)CC2)cc1OC	-3	.	-1	.	.	-1	.	.
O=C1/C(=C\c2ccccc2)CCc2c1[nH]c1ccccc21	-327	94	-13	2	20	-224	.	.
Cc1ccc2c(c1)c1nnc(SCC(=O)NC3CC3)nc1n2C	-4	90	3	0	79*	-1	100*	19*
Brc1cccc(-c2nnc(SCc3nc4ccccc4[nH]3)o2)c1	-24	99	-17	0	92*	-19	42	29*
C#CCn1cc(/C=N/NC(=O)c2cc3ccccc3o2)c2ccccc21	-195	104	-15	-1	112*	-163	87*	.
COc1ccc(C#Cc2ccc3c(c2)c(=O)c2ccccc2n3C)cc1	-113	106	2	-3	91*	-90	103*	14*
CCc1ccc2nc(SCC(=O)Nc3nnc(C)s3)c(C)cc2c1	-6	100	-1	0	1	1	.	.
Oc1[nH]c2ccccc2c1N=Nc1ccc(F)cc1	-4	105	-9	2	94*	-7	91*	7
CCN1CCc2nc3ccccc3c(C(=O)Nc3ccc(F)cc3)c2C1	-25	100	1	0	94*	-8	63*	26*
COC(=O)[C@H](C)N(CCc1cn(Cc2ccccc2)nn1)S(=O)(=O)c1ccccc1Br	2	.	8	.	.	3	.	.
COC(=O)c1sc(NC(=O)c2ccco2)c(C#N)c1C	-10	112	0	0	4	-4	.	.
COc1cc(/C=C2\SC(N)=NC2=O)ccc1O	-52	100	-2	1	.	-36	.	.
O=C(c1ccccc1)c1c[nH]c2ccccc12	-2	98	-4	1	.	0	.	.
C[C@H](NC(=O)c1ccco1)C(=O)NNC(=O)COc1cccc(C(F)(F)F)c1	-3	99	-30	.	1	3	.	.
Cc1ccccc1-c1cc(C(=O)Nc2nc3c(s2)CCCC3)c2ccccc2n1	-19	102	-5	-1	23	-11	.	.
COc1ccc(/C=N/NC(=O)c2ccn[nH]2)cc1COc1ccc(Cl)cc1	-4	114	-19	0	87*	1	-5	11*
COc1ccc(NC(=O)NNC(=O)c2cc(C3CC3)nc3ccccc23)c(OC)c1	-6	95	-20	-1	15	-2	.	.
Cc1cccc(OC[C@@H](O)CN2CCC(C(O)(c3ccccc3)c3ccccc3)CC2)c1	2	.	-12	.	.	2	.	.
CC(=O)c1sc(Nc2nc3cc4c(cc3s2)OCO4)nc1C	-26	.	-3	5	.	-12	.	.
CCCN1C(=O)c2ccc(C(=O)Nc3cc(C)ccc3O)cc2C1=O	-1	107	-9	6	47	8	.	.
Cc1ccccc1NC(=O)OC1CC2CC1[C@H]1CCCCN1[C@H]2Cc1ccccc1 (stereo not given in full)	-5	.	9	.	.	4	.	.
Clc1ccc2nc(-c3ccc(Cl)nc3)[nH]c2c1	-30	103	-6	3	87*	-18	138*	0
NNc1nc(-c2ccccc2)cs1	-14	110	1	1	80*	-9	82*	27*
SMILES	PLCb3 inh	CR mimetic SO	HGIII-sPLA2 inh	HIF act	AHR act	PLC-gamma1 inh	AHR act cf	PXR act counter
COC(=O)C1=C(C)NC(=O)NC1c1cc(Cl)ccc1OC (stereo not given)	-3	118	3	0	-1	-1	.	.
CCc1cccc(CC)c1NC(=O)CSc1nc2ccc(N3C(=O)C4C5C=CC(C5)C4C3=O)cc2s1 (stereo not given)	-1	99	-14	-1	126*	-3	53*	69*
COCCCn1nnnc1SCC(=O)Nc1nc2ccccc2s1	-6	98	-5	0	112*	-1	101*	61*
CC(OC(=O)CNC(=O)c1ccc2ccccc2c1)C(=O)N(C)C1CCCCC1 (stereo not given)	2	109	-3	1	5	-1	.	.
[O-][n+]1c2ccccc2c2n1CCN1CCOC21c1ccc(Cl)cc1 (stereo not given)	-178	72	6	.	80*	-105	118*	65*
CN(CCOc1ccc(Cl)cc1)C(=O)C1CCN(C(=O)c2ccc(F)cc2)CC1	0	110	-13	0	0	2	.	.
O=C(CNC(=O)c1ccc(Cl)cc1)NCCCn1ccnc1	1	107	-4	0	4	2	.	.
S=c1[nH]nc(-c2cc(-c3ccco3)[nH]n2)n1-c1ccccc1	-4	100	9	-1	88*	-3	96*	18*
COCCn1c(SCC(=O)NCCc2ccccc2)nc2c([nH]c3ccccc32)c1=O	.	95	.	0	120*	.	72*	205*
CC(=O)N1N=C2c3ccccc3CCC2C1c1ccc(F)cc1 (stereo not given)	-42	90	-2	0	99*	0	108*	29*
COC(=O)c1c(-c2ccccc2OC)sc2cc3c(cc12)OCO3	i	88	4	.	108*	i	92*	226*
COc1ccccc1CNC(=O)COC(=O)c1ccccc1SCC(=O)N1CCCC1	1	100	-5	1	-1	-2	.	.
c1ccc(Nc2nc(-c3cccnc3)cs2)nc1	0	92	0	2	166*	3	74*	41*
Cc1cc(Nc2ccc(Br)cc2)n2nc(C)nc2n1	-4	96	10	0	107*	-2	88*	.
C=C(C)CNC(=S)N/N=C(\C)c1ccc(-n2ccnc2)cc1	-16	87	7	0	94*	0	98*	36*
Cc1cccc(C(=O)Nc2ccnc(-c3ccncc3)n2)c1	-7	82	-1	1	99*	-4	48*	3
Cc1ccc(NC(=S)NNC(=O)c2cccc([N+](=O)[O-])c2)cc1Cl	-1	98	18	1	24	7	.	.
O=C(Nc1cccc(Cl)c1)c1ccc(=O)[nH]n1	-6	105	-36	-13	148*	1	104*	.
COc1ccc(N2C(=O)[C@H]3[C@@H](C2=O)C2c4ccccc4C=NN2[C@H]3C(=O)C(C)(C)C)cc1 (stereo not given in full)	-6	102	-1	-1	-1	0	.	.
COCCN1C(=O)CN(S(C)(=O)=O)CC1(C)C(=O)Nc1c(C)cccc1C (stereo not given)	3	.	4	.	.	-2	.	.
Clc1cccc(/C=N\Nc2nccs2)c1	-45	102	18	2	117*	-35	122*	37*
Cc1ccc(-c2cn3cccc(C)c3n2)cc1	-11	.	-4	-1	.	-6	.	.
